Measurements from PubChem BioAssay AID1159580 (chemical genetic matrix, 2015).
Hit rate of the full screen: of about 5,500 compounds, about 2,000 (36%) were called active. About 18% were inconclusive and are not listed. No stated cut-off is given here; in the data, active means normalized growth mostly below about 0.91 (no sharp cut-off); inconclusive means no clear call, values can overlap the other calls; inactive means mostly above about 0.92. The list shows a part of the results.

Experiment: chemical genetic growth profiling, strain panel (AID 1159580);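 further: tested at 20 µM; growth read once vehicle control cultures reached saturation at 30 °C; 1 = growth at the plate median or of vehicle wells; lower values mean less growth of the strain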
Conditions: growth OD

Measured: normalized growth

Nc1ccn(C2O[C@H](CO)[C@@H](O)[C@@H]2O)c(=O)n1 (stereo partly drawn)
inactive: S. cerevisiae deletion strains, locus YKL009W, strain mrt4, active compounds read low 0.992 | S. cerevisiae deletion strains, locus YKL068W, active compounds read low 0.994 | S. cerevisiae deletion strains, locus YKL085W, strain MDH1 (second series), active compounds read low 1 | S. cerevisiae deletion strains, locus YKL085W, strain MDH1, active compounds read low 1 | S. cerevisiae deletion strains, locus YKL160W, strain elf1, active compounds read low 1.05 | S. cerevisiae deletion strains, locus YKL190W, strain CNB1, active compounds read low 1.01 | S. cerevisiae deletion strains, locus YKR001C, strain vps1, active compounds read low 1.01 | S. cerevisiae deletion strains, locus YKR026C, strain gcn3, active compounds read low 0.999 | S. cerevisiae deletion strains, locus YKR091W, strain srl3, active compounds read low 0.997 | S. cerevisiae deletion strains, locus YLL001W, strain dnm1, active compounds read low 1.07 | S. cerevisiae deletion strains, locus YLL026W, active compounds read low 0.994 | S. cerevisiae deletion strains, locus YLL041C, strain sdh2, active compounds read low 0.981 | S. cerevisiae deletion strains, locus YLR027C, strain aat2, active compounds read low 0.993 | S. cerevisiae deletion strains, locus YLR039C, strain RIC1, active compounds read low 1.03 | S. cerevisiae deletion strains, locus YLR058C, strain SHM2, active compounds read low 1.01 | S. cerevisiae deletion strains, locus YLR102C, strain apc9, active compounds read low 0.977 | S. cerevisiae deletion strains, locus YLR113W, strain HOG1, active compounds read low 1.04 | S. cerevisiae deletion strains, locus YLR221C, strain rsa3, active compounds read low 1.06 | S. cerevisiae deletion strains, locus YLR258W, strain gsy2, active compounds read low 1.02 | S. cerevisiae deletion strains, locus YLR262C, strain YPT6 (second series), active compounds read low 1 | S. cerevisiae deletion strains, locus YLR262C, strain YPT6, active compounds read low 1.01 | S. cerevisiae deletion strains, locus YLR268W, strain sec22, active compounds read low 0.992 | S. cerevisiae deletion strains, locus YLR320W, strain mms22, active compounds read low 1.06 | S. cerevisiae deletion strains, locus YLR330W, strain CHS5, active compounds read low 1.01 | S. cerevisiae deletion strains, locus YLR342W, strain FKS1 (second series), active compounds read low 1.02 | S. cerevisiae deletion strains, locus YLR342W, strain FKS1, active compounds read low 0.994 | S. cerevisiae deletion strains, locus YLR357W, strain rsc2, active compounds read low 0.988 | S. cerevisiae deletion strains, locus YLR370C, strain arc18, active compounds read low 1.01 | S. cerevisiae deletion strains, locus YLR371W, strain rom2, active compounds read low 0.995 | S. cerevisiae deletion strains, locus YLR384C, strain iki3, active compounds read low 1 | S. cerevisiae deletion strains, locus YLR418C, strain cdc73, active compounds read low 0.966 | S. cerevisiae deletion strains, locus YML016C, strain PPZ1, active compounds read low 1.01 | S. cerevisiae deletion strains, locus YML032C, strain rad52, active compounds read low 1.01 | S. cerevisiae deletion strains, locus YML120C, strain ndi1, active compounds read low 1.02 | S. cerevisiae deletion strains, locus YML124C, strain tub3, active compounds read low 0.988 | S. cerevisiae deletion strains, locus YMR058W, strain fet3, active compounds read low 0.997 | S. cerevisiae deletion strains, locus YMR078C, strain ctf18, active compounds read low 0.992 | S. cerevisiae deletion strains, locus YMR125W, strain sto1, active compounds read low 0.996 | S. cerevisiae deletion strains, locus YMR129W, active compounds read low 0.979 | S. cerevisiae deletion strains, locus YMR205C, strain PFK2, active compounds read low 1.04 | S. cerevisiae deletion strains, locus YMR223W, strain ubp8, active compounds read low 0.995 | S. cerevisiae deletion strains, locus YMR231W, strain pep5, active compounds read low 0.989 | S. cerevisiae deletion strains, locus YMR263W, strain SAP30, active compounds read low 1 | S. cerevisiae deletion strains, locus YMR307W, strain GAS1, active compounds read low 1.04 | S. cerevisiae deletion strains, locus YNL067W, strain RPL9B, active compounds read low 1 | S. cerevisiae deletion strains, locus YNL071W, strain lat1, active compounds read low 0.977 | S. cerevisiae deletion strains, locus YNL128W, strain TEP1, active compounds read low 1.02 | S. cerevisiae deletion strains, locus YNL183C, strain NPR1, active compounds read low 0.964 | S. cerevisiae deletion strains, locus YNL209W, strain ssb2, active compounds read low 0.994 | S. cerevisiae deletion strains, locus YNL233W, strain BNI4, active compounds read low 0.991 | S. cerevisiae deletion strains, locus YNL248C, strain rpa49, active compounds read low 0.993 | S. cerevisiae deletion strains, locus YNL250W, strain rad50, active compounds read low 0.994 | S. cerevisiae deletion strains, locus YNL271C, strain bni1, active compounds read low 0.996 | S. cerevisiae deletion strains, locus YNL298W, strain CLA4, active compounds read low 0.998 | S. cerevisiae deletion strains, locus YNL307C, strain MCK1, active compounds read low 0.997 | S. cerevisiae deletion strains, locus YNL322C, strain KRE1 (second series), active compounds read low 1.01 | S. cerevisiae deletion strains, locus YNR049C, strain mso1, active compounds read low 0.989 | S. cerevisiae deletion strains, locus YNR052C, strain pop2, active compounds read low 0.996 | S. cerevisiae deletion strains, locus YOL006C, strain TOP1, active compounds read low 1.05 | S. cerevisiae deletion strains, locus YOL012C, strain htz1 1.42 | S. cerevisiae deletion strains, locus YOL147C, strain pex11, active compounds read low 0.992 | S. cerevisiae deletion strains, locus YOR001W, strain rrp6, active compounds read low 0.933 | S. cerevisiae deletion strains, locus YOR061W, strain CKA2, active compounds read low 1.01 | S. cerevisiae deletion strains, locus YOR069W, strain VPS5, active compounds read low 1.01 | S. cerevisiae deletion strains, locus YOR070C, strain gyp1, active compounds read low 0.993 | S. cerevisiae deletion strains, locus YOR080W, strain dia2, active compounds read low 0.992 | S. cerevisiae deletion strains, locus YOR083W, strain WHI5, active compounds read low 1.06 | S. cerevisiae deletion strains, locus YOR106W, strain vam3, active compounds read low 1.08 | S. cerevisiae deletion strains, locus YOR136W, strain idh2, active compounds read low 1 | S. cerevisiae deletion strains, locus YOR144C, strain elg1, active compounds read low 1 | S. cerevisiae deletion strains, locus YOR184W, strain ser1, active compounds read low 0.997 | S. cerevisiae deletion strains, locus YOR231W, strain MKK1, active compounds read low 1.03 | S. cerevisiae deletion strains, locus YOR265W, strain rbl2, active compounds read low 1 | S. cerevisiae deletion strains, locus YOR270C, strain vph1, active compounds read low 1.05 | S. cerevisiae deletion strains, locus YOR290C, strain snf2, active compounds read low 1.02 | S. cerevisiae deletion strains, locus YOR316C, strain cot1, active compounds read low 0.993 | S. cerevisiae deletion strains, locus YPL051W, strain arl3, active compounds read low 1.04 | S. cerevisiae deletion strains, locus YPL078C, strain atp4, active compounds read low 1.04 | S. cerevisiae deletion strains, locus YPL106C, strain sse1, active compounds read low 1.01 | S. cerevisiae deletion strains, locus YPL240C, strain hsp82, active compounds read low 1.01 | S. cerevisiae deletion strains, locus YPL241C, strain CIN2, active compounds read low 1.01 | S. cerevisiae deletion strains, locus YPL256C, strain CLN2, active compounds read low 1.03 | S. cerevisiae deletion strains, locus YPR119W, strain clb2, active compounds read low 0.986 | S. cerevisiae deletion strains, locus YPR141C, strain kar3, active compounds read low 0.993 | S. cerevisiae deletion strains, locus YPR163C, strain tif3, active compounds read low 1.01 | S. cerevisiae deletion strains, locus YPR167C, strain met16, active compounds read low 0.995 | S. cerevisiae deletion strains, strain wtn01, active compounds read low 0.993 | S. cerevisiae strains, strain wild type, active compounds read low 1.01
